# Results as given in PubChem BioAssay AID504834 (National Center for Advancing Translational Sciences (NCATS), 2011).
# Screen size: about 320,000 compounds; about 22,000 (6.9%) were called active. Another 27% or so got no clear call; they are omitted. The sample holds actives, similar compounds and a random draw of the others, so the mix is not that of the screen. A number with no mark means an inactive call. Calls follow the shape of the dose curve; as a rule, active = well fitted inhibition curve with a large enough effect; inconclusive = small, poorly fitted or top-dose-only effect, or another doubt; inactive = no such curve, though single readings can be large or run the other way.
# Experiment: Primary qHTS for delayed death inhibitors of the malarial parasite plastid, 96 hour incubation
# Conditions: P. falciparum luciferase reporter growth; series mostly up to 28.7 µM; activity change, negative = inhibition: at the top concentration
# Description: The goal of this screen is to discover new antimalarial compounds that act by inhibiting the development of the apicoplast in the malarial parasite Plasmodium falciparum. The biochemical processes that make this organelle essential for erythrocytic stage parasites are not well understood. However, antibiotics such as azithromycin and tetracycline, which target the apicoplast translational machinery, have a potent antimalarial effect.
# We have developed a cell-based assay that measures parasite growth based on the expression of an integrated copy of a firefly luciferase reporter. To detect small molecules that cause this "delayed death" phenotype, erythrocytes infected with the luciferase-expressing parasites were incubated with compounds for either one or two generations, corresponding to 48 and 96 hours, respectively. Compounds that inhibit parasite growth in the second generation, but not the first, should be enriched in antimalarials that target the apicoplast. Growth inhibition is detected by a decrease in luciferase activity.
# Assay Provider: David Fidock and Eric Ekland, Columbia University
# Keywords: NIH Roadmap, MLPCN, MLI, MLSMR, qHTS, NCGC, qHTS, malaria, luciferase, viability
# Four microliters of infected erythrocytes (2% hematocrit, 0.05% parasitemia final concentration) in culture medium were dispensed and the plates incubated for 96 hours at 37 C in 5% CO2. Two microliters of luciferase detection reagent was added and luminescence was detected by a ViewLux (PerkinElmer) reader.
# % is scaled to controls: 0 for no effect and ±100 for the full control effect; potency is read from the fitted curve at half-maximal effect.
SMILES,"activity change, negative = inhibition",Potency
O=C(O)c1ccc(-n2nc(-c3ccccc3)c3ccccc3c2=O)cc1,24.2%,–
COc1ccc(CCNS(=O)(=O)c2ccc(C(=O)NCc3ccco3)cc2)cc1OC,11.4% [at 5.75 µM],–
Oc1ccc(C2Nc3cccc4cccc(c34)N2)cc1,–,10.4 µM (active)
CN(C)C(=O)N=NC(=O)N(C)C,10.3%,–
CCc1cccc(C)c1NC(=O)COC(=O)CNC(=O)c1cccs1,34.6%,–
NS(=O)(=O)c1ccc2nc(NC(=O)C3=COCCO3)sc2c1,6.79%,–
COc1ccc(N2CCN(S(=O)(=O)c3ccc4c(c3)NC(=O)C(C)C(=O)N4)CC2)cc1 (stereo not drawn),10.7%,–
Nc1ccc(C(=O)Nc2ccccc2N)cc1,1.66%,–
COc1ccccc1-n1c(SCC(=O)Nc2cccc(C(=O)O)c2)nnc1-c1ccccc1O,22.7%,–
COc1ccccc1OCC(O)CN1CCOCC1 (stereo not drawn),-29%,–
Cc1ccc(CN2CCNC(=O)C2CC(=O)NCc2csc(C(C)C)n2)cc1 (stereo not drawn),–,11.7 µM (active)
O=C(c1ccccc1)N1CCN(C(=O)c2cc3nc(-c4ccccc4)cc(C(F)(F)F)n3n2)CC1,-1.61%,–
COc1ccc(N(CC(=O)Nc2ccc(F)c(F)c2)S(=O)(=O)c2c(C)[nH]c(=O)[nH]c2=O)cc1,15.3%,–
Cn1c(-c2ccc(F)cc2)cc2onc(-c3ccccc3Cl)c2c1=O,69.3%,–
COc1cccc(/C=C2/SC(=S)N(CC(=O)NC3C=CS(=O)(=O)C3)C2=O)c1 (stereo not drawn),37.3%,–
COc1ccc(CN2CCN(c3ccccc3F)CC2)c(OC)c1,13.6%,–
Cc1ccc(OC(=O)c2c(C)nn(-c3ccccc3)c2C)cc1,101%,–
Cc1nc(C(=O)Nc2ccc(Cl)cc2)sc1C1(C)CC(c2ccccc2)=NO1 (stereo not drawn),-1.05%,–
Cc1cc(-c2ccc(/C=N/n3cnnc3)o2)c([N+](=O)[O-])cc1C,7.32%,–
C[C@@H](NC(=O)[C@@H]1Cc2ccccc2CN1)C(=O)NC1CCCC1,-9.37%,–
CC(=O)N(C)c1ccc(NC(=O)C(F)(F)F)cc1,-17.5%,–
Cn1nc(C(F)(F)F)c(-c2ccc(F)cc2)c1NC(=O)CSCC(=O)O,4.49%,–
Cc1cc(NC(=O)CSCc2nc(-c3cccc(Cl)c3)oc2C)no1,–,11.7 µM (active)
CCOC(=O)CN(C)S(=O)(=O)c1ccc(-c2cc(C(=O)OC)sc2C(F)(F)F)cc1,9.24%,–
O=C(NCCS(=O)(=O)c1ccc(Br)cc1)c1ccccc1Cl,25.8%,–
CCOC(=O)COc1nc(C)cc(C(F)(F)F)c1C#N,10.9%,–
CCOc1cc(/C=C(/C#N)c2ccc(Cl)cc2)cc(Cl)c1OCC(=O)O,–,13.1 µM (active)

SMILES,"activity change, negative = inhibition",Potency
CC(C)CNS(=O)(=O)c1ccc(C(=O)Nc2ccc3c(c2)OCO3)cc1,0.709%,–
CCOc1ccc(S(=O)(=O)NCCC(=O)NCC(C)(C)N2CCOCC2)cc1,20.6%,–
CCOc1ccc(N(CC)S(=O)(=O)c2cccc3nsnc23)cc1,–,6.57 µM (active)
O=S(=O)(NCc1cccnc1)c1ccc(Cl)nc1,69.2%,–
CC(=O)Nc1cccc(Nc2nc(-c3cccs3)nc3ccccc23)c1,–,9.28 µM (active)
CC1CC(C)CN(C(=O)CCNC(=O)Cn2cnc3ccccc3c2=O)C1 (stereo not drawn),-3.35%,–
NC1=NN(c2cccc(C(=O)O)c2)C(=O)C1,–,13.1 µM (active)
COc1cc(CN2CCCC(C(=O)c3ccc(SC)cc3)C2)cc(Cl)c1O (stereo not drawn),0%,–
CCC(C)(C)NC(=O)C(c1ccc(O)cc1)N(Cc1ccco1)C(=O)CCC(=O)Nc1ccccn1 (stereo not drawn),-2.26%,–
CCOC(=O)c1cc(Sc2ccccc2N)cc(C(=O)OCC)n1,-16.9%,–
C#CCOCCOCCOCCNc1nc(N2CCN(C(=O)[C@H](CCC(=O)O)n3cc(C(N)CO)nn3)CC2)nc(N2CCN(C(=O)[C@H](CCCCN)n3cc(C(N)[C@H](C)CC)nn3)CC2)n1 (stereo partly drawn),34.7%,–
O=C(NCCc1c[nH]c2ccccc12)c1cc2ccccc2oc1=O,11.7%,–
CC(C)CC(=O)c1c[nH]c(C(=O)NCc2ccccc2)c1,-10.9%,–
Cc1nc2ccccc2n1CC(=O)N/N=C/c1cccnc1,16.2%,–
CCOc1ccc(NC(=O)CC(Cc2ccc(Cl)cc2)C(=O)O)cc1 (stereo not drawn),-6.41%,–
Cn1c(=O)c2c(nc(SCCNS(=O)(=O)c3ccccc3)n2C)n(C)c1=O,–,14.7 µM (active)
CCOC(=O)C1=C(C)N=c2s/c(=C\C(=O)OC)c(=O)n2C1c1ccc(OC)cc1 (stereo not drawn),-23.7%,–
CCN(CC(=O)Nc1ccccc1C(=O)NC1CC1)Cc1cccs1,11.3%,–
COc1ccc(C(C#N)(CC(=O)O)c2cnccn2)cc1OC (stereo not drawn),55.4%,–
Cc1ccc(-n2c(-c3ccc(Cl)cc3)n[nH]c2=S)cc1,-1.55%,–
COc1ccccc1CNS(=O)(=O)c1ccc(C)cc1,8.44%,–
O=C1CN(C(=O)COC(=O)c2cnc(Cl)c(Cl)c2)c2ccccc2N1,-23.4%,–
CCOC(=O)c1cccc(NC(=O)C2CCN(c3ncnc4c3nc3n4CCCCC3)CC2)c1,–,10.4 µM (active)
CCCC(C)NC(=O)C1CCN(C(=O)C2CC(=O)N(c3ccc(C)cc3)C2)CC1 (stereo not drawn),332%,–
O=C(CCCCO)c1ccc(O)c(Cl)c1,104%,–
C=CCn1c(SCC(=O)NC(=O)Cc2ccccc2)nc2ccccc2c1=O,3.17%,–
